Test results: PubChem BioAssay AID624417 (National Center for Advancing Translational Sciences (NCATS), 2012)
About 6,400 (1.6%) of roughly 410,000 compounds were called active. Not shown: some 20% with an inconclusive outcome. The sample holds actives, similar compounds and a random draw of the others, so the mix is not that of the screen. Calls follow the shape of the dose curve; as a rule, active = well fitted inhibition curve with a large enough effect; inconclusive = small, poorly fitted or top-dose-only effect; inactive = no such curve, though single readings can be large or run the other way.

These compounds were tested against Glucagon-like peptide 1 receptor (Homo sapiens) (UniProt P43220) (assay: qHTS of GLP-1 Receptor Inverse Agonists (Inhibition Mode)). Conditions: HEK293 GLP-1R CRE-luciferase, luminescence, 24 h, GLP-1R form is constitutively active; series mostly up to 38.3 µM; activity change, negative = inhibition: at the top concentration.
In short: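 Constitutively active GLP-1R drives a cAMP-responsive luciferase in stably transfected HEK293 cells; test compounds are added after overnight (12 h) attachment and left 24 hr, and signal loss in luminescence marks inhibition.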
% is scaled to controls: 0 for no effect and ±100 for the full control effect; potency is read from the fitted curve at half-maximal effect.
Also: nearly all actives have a fitted effect of over 55% in size.

Glucagon-like peptide 1 receptor (Homo sapiens), sequence (P43220 whole entry, looked up): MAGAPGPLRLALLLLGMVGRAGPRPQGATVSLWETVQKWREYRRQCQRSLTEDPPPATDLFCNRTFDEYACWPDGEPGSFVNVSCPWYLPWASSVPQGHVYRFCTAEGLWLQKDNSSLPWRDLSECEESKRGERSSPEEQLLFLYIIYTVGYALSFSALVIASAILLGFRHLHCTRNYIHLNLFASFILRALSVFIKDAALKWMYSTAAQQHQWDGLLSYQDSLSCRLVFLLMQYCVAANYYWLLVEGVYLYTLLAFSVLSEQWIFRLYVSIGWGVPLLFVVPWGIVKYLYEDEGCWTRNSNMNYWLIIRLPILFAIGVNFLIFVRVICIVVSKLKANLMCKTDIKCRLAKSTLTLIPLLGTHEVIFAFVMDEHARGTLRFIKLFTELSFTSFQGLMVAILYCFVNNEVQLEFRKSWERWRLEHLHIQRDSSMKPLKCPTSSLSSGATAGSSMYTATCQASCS

| SMILES | activity change, negative = inhibition | Potency |
| --- | --- | --- |
| O=[N+]([O-])c1ccc(CN2CC(N3CCC(c4ccccc4)CC3)CS2(=O)=O)cc1 (centres undefined) | -15.4% (inactive) | – |
| O=C(Nc1cccc(C(=O)O)c1)/C(=C\c1ccccc1)NC(=O)c1ccc(Br)o1 | 0.998% (inactive) | – |
| O=C(CN1C(=O)NC2(CCc3ccccc32)C1=O)NC1CCCCC1 (centres undefined) | -4.63% (inactive) | – |
| CCN(Cc1ccncc1)C(=S)Nc1ccccc1C | -2.47% (inactive) | – |
| O=C(Nc1ccccc1)c1ccccc1Br | 27.6% (inactive) | – |
| OC[C@@H]1CN(Cc2cccs2)C[C@H](n2cnc3c(Nc4ccccc4)ncnc32)O1 | -1.88% (inactive) | – |
| CC(C)C[C@H]1CNC(=O)C(=O)N1C[C@@H]1CCCN1C[C@H](Cc1ccccc1)N1C[C@H](CC(C)C)N(CC2CCCCCC2)C(=O)C1=O | 24.7% (inactive) | – |
| CSC(=S)N/N=C/c1c[nH]c2ccccc12 | – | 3.16 µM (active) |
| CCCCc1ccc(S(=O)(=O)NC(=O)C2(C)CCN2C(=O)c2c(C)noc2C)cc1 (centres undefined) | 20.7% (inactive) | – |
| CC1CCN(Cc2nc(-c3ccc(Cl)cc3)no2)CC1 | -29.5% (inactive) | – |
| CCCS(=O)(=O)NC(=O)C1(C)CCN(C(=O)c2sccc2C)C1 (centres undefined) | 9.36% (inactive) | – |
| Cc1cn([C@H]2C[C@H](O)[C@@H](/C=C/C(=O)NCCCc3ccccc3)O2)c(=O)[nH]c1=O | 21.9% (inactive) | – |
| CCCNC(=O)C1(C)CCN(C(=O)c2ccccc2OC(F)(F)F)C1 (centres undefined) | -9.35% (inactive) | – |
| CC(C)C1Cc2[nH][nH]c(=O)c2C(c2ccc(Cl)cc2)O1 (centres undefined) | -18.5% (inactive) | – |
| OC[C@@H]1CN(Cc2ccc3c(c2)OCO3)C[C@H](n2cnc3c(NCc4ccco4)ncnc32)O1 | -8.25% (inactive) | – |
| CCCCNC(=O)C(=O)c1ccccc1NC(C)=O | 16% (inactive) | – |
| NNC(=O)c1ccc(Cl)cc1Cl | 5.99% (inactive) | – |
| O=C(Nc1ccc(Br)cc1)c1ccc(Br)c(S(=O)(=O)NCc2ccccc2)c1 | – | 10 µM (active) |
| Cc1ccc(CNC(=O)CN2CCN(Cc3ccc(Cl)cc3)C2=O)cc1 | – | 7.94 µM (active) |
| COc1ccccc1-c1sc2ccccc2c1-c1ccc(Br)nc1 | – | 10 µM (active) |
| O=S(=O)(Cc1ccc(Cl)cc1Cl)c1ccc(Cl)cc1 | – | 12.6 µM (active) |
| COc1ccc(C(CNC(=O)CSc2ccccc2)N2CCOCC2)cc1 (centres undefined) | -4.63% (inactive) | – |
| COc1ccc(C/C(N)=N/OC(=O)c2ccco2)cc1OC | 47.5% (inactive) | – |
| CCOC(=O)[C@]12CCC=C1N(CCC1=CCCCC1)C(=O)[C@H](CC(=O)NCc1ccc(C)o1)C2 | 14% (inactive) | – |
| CCN(CC)CCN(C)C(c1ccnc2ccccc12)c1nnnn1-c1ccc2c(c1)OCCO2 (centres undefined) | 6.96% (inactive) | – |

| SMILES | activity change, negative = inhibition | Potency |
| --- | --- | --- |
| CCCNc1ncnc2c1c(-c1ccccc1)cn2-c1ccc(OCC)cc1 | – | 3.16 µM (active) |
| CC(=O)c1ccc(Nc2nc(C(N)c3ccccc3)cs2)cc1 (centres undefined) | 20% (inactive) | – |
| O=C(NCCSCc1ccccc1)c1ccc(Cl)c(S(=O)(=O)N2CCOCC2)c1 | – | 11.2 µM (active) |
| CCOc1ccc(NC(=O)c2cn(C3CCCCC3)c(=O)c3c2c2ccccc2n3C)cc1 | 6.66% (inactive) | – |
| O=C(CC[C@H]1O[C@@H](n2ccc(=O)[nH]c2=O)[C@H](O)[C@@H]1O)N[C@H](Cc1ccccc1)C(=O)NCc1ccco1 | 12.8% (inactive) | – |
| CCCCNC(=O)C[C@@H]1C[C@@]2(C(=O)OCC)CCC=C2N(Cc2ccco2)C1=O | 4.25% (inactive) | – |
| O=C1C[C@@H]2c3c(cccc3CN1Cc1ccccc1)C[C@@H](O)[C@H]2O | 26.3% (inactive) | – |
| CC1=C(C(=O)N(C)C)CC(CC(=O)NCCc2ccccn2)C(=O)N1CCC1=CCCCC1 (centres undefined) | 20.9% (inactive) | – |
| Cc1nc(C(F)(F)F)ccc1C(=O)N1CCC1(C)C(=O)NS(=O)(=O)c1ccccc1 (centres undefined) | 12.5% (inactive) | – |
| Cc1ccc(-c2cnc(C3CC3)o2)cc1S(=O)(=O)Nc1cccc(C)c1C | -11% (inactive) | – |
| CN1OC[C@@H]2CN(C(=O)C(C)(C)C)[C@H](c3ccc(-n4ccnc4)cc3)C[C@@H]21 | 13.5% (inactive) | – |
| Cc1cccc(C(=O)N2c3nc(-c4ccco4)nn3C3(CCCCC3)[C@@H]3CCCC[C@@H]32)c1 | – | 11.2 µM (active) |
| COCCNc1nc(NCc2ccc(NC(C)=O)cc2)c2sccc2n1 | -0.0128% (inactive) | – |
| CCCc1nc(NCc2ccc3c(c2)OCO3)c2nnn(Cc3ccccc3Cl)c2n1 | -31.5% (inactive) | – |
| COc1ccc([C@H]2N[C@]3(CCCN(Cc4ccco4)C3=O)[C@H]3C(=O)N(C)C(=O)[C@@H]23)cc1 | 12% (inactive) | – |
| COc1ccc(N2C(=O)C(Cc3ccccc3)NC2=S)cc1 (centres undefined) | 22.3% (inactive) | – |
| CCNC(=O)c1cc2c(c(-c3cccc(-c4cncnc4)c3)n1)[C@H](CCO)N(C(C)=O)C2 | 0% (inactive) | – |
| COC(=O)c1sccc1S(=O)(=O)N(CC(=O)Nc1ccc(C)c(F)c1)c1ccc(C)c(C)c1 | – | 8.91 µM (active) |
| CN1CCN(C2Cc3ccc(Cl)cc3Sc3ccc(F)cc32)CC1 (centres undefined) | – | 8.91 µM (active) |
| Cc1ccc(C(=O)NC(=S)NCCN2CCOCC2)cc1 | 16% (inactive) | – |
| CCCN(CC(=O)Nc1ccccc1C)C(=O)c1cc(=O)[nH]c2ccccc12 | 0.788% (inactive) | – |
| CN1c2ccc(C=O)c3c(C=O)ccc(c23)N(C)C1(C)C | – | 12.6 µM (active) |
| Cn1nccc1C(=O)NC1CCCc2c1cnn2-c1ccc(F)cc1F (centres undefined) | 10% (inactive) | – |
| O=C(COc1ccc(S(=O)(=O)N2CCCC2)cc1[N+](=O)[O-])N1CCCCC1 | 14.7% (inactive) | – |
| c1ccc(-c2ccc(OCCN3CCOCC3)cc2)cc1 | -16.9% (inactive) | – |

| SMILES | activity change, negative = inhibition | Potency |
| --- | --- | --- |
| C=CCOc1ccccc1CNn1c(C)n[nH]c1=S | -10.3% (inactive) | – |
| Cc1ccc(C(=O)N2CCCC2)c(F)c1F | 0% (inactive) | – |
| CCCN(CCC)CCNC(=O)c1cc2c(C)nc3ccccc3c2o1 | -23.1% (inactive) | – |
| CC1Cc2ccccc2N1S(=O)(=O)c1cccc(C(=O)OCC(=O)N2CCOCC2)c1 (centres undefined) | 20.4% (inactive) | – |
| CC1=C(C(=O)Nc2cccc(C(=O)NCC(C)c3ccccc3)c2)SCCO1 (centres undefined) | -20.5% (inactive) | – |
| CC(=O)Nc1cccc(/C(C)=N/NC(=O)c2c(-c3ccccc3Cl)noc2C)c1 | 4.71% (inactive) | – |
| CCN1CCN(CCNC(=O)c2ccc3c(c2)NC(=O)/C(=C\c2cccc(Cl)c2)S3)CC1 | -23.7% (inactive) | – |
| CCCc1c(C(=O)Nc2ccc(F)cc2)cnn1-c1ccccc1 | – | 10 µM (active) |
| CN(C)C(CNC(=O)c1cccc(S(=O)(=O)Nc2ccc(Br)cc2)c1)c1ccco1 (centres undefined) | – | 12.6 µM (active) |
| COc1ccc(NC(=O)C2Cc3c(-c4cccc(NC(C)=O)c4)ccnc3O2)cc1OC (centres undefined) | -39% (inactive) | – |
| Cc1cccc(NC(=O)c2cccc(S(=O)(=O)N3CCCC3)c2)n1 | -2.27% (inactive) | – |
| Nc1nonc1-n1nnc(C(=O)N/N=C/C2CCCCC2)c1-c1ccccc1 | 22.9% (inactive) | – |
| O=C(Nc1cccc2ccccc12)N1CCN(Cc2ccc3c(c2)OCO3)CC1 | -8.77% (inactive) | – |
| Cc1cccc(C)c1-n1nnnc1C(CCc1ccccc1)N1CCN(C/C=C/c2ccccc2)CC1 (centres undefined) | 18.7% (inactive) | – |
| O=C(Nc1cccc2cccnc12)c1ccc2sc([C@H]3C[C@H](O)[C@@H](CO)O3)nc2c1 | -7.33% (inactive) | – |
| CCOC(=O)N1CCN(C(=O)c2nn(-c3ccc(C)cc3)c(=O)c3c2c2ccccc2n3C)CC1 | -23.3% (inactive) | – |
| OC(c1ccc(Cl)c(F)c1)c1ncc(-c2ccccc2Cl)[nH]1 (centres undefined) | -21.2% (inactive) | – |
| CC1C(=O)N(Cc2cn(CC3CCCCC3)nn2)CCS(=O)(=O)N1Cc1ccc(-c2cccc(N(C)C)c2)cc1 (centres undefined) | -14% (inactive) | – |
| COc1ccc(N(CC(=O)Nc2ccc(F)c(F)c2)S(=O)(=O)c2c(C)[nH]c(=O)[nH]c2=O)cc1 | 6.71% (inactive) | – |
| Cc1cc(Br)cn2c(Cc3cccc(F)c3)c(-c3cccc(Br)c3)nc12 | -29.4% (inactive) | – |
| CC1CCc2c(nc3ncnn3c2Nc2ccc(OC(F)(F)F)cc2)C1 (centres undefined) | – | 11.2 µM (active) |
| CCSc1nsc(NC(=O)Nc2ccccc2OC)n1 | – | 11.2 µM (active) |
| c1ccc(Nc2nc(N3CCOCC3)c3ccccc3n2)cc1 | – | 10 µM (active) |
| COc1ccc(NC(=O)CN(C)C(=O)/C=C/c2cn(Cc3ccccc3)nc2-c2cccnc2)cc1 | -10.7% (inactive) | – |
| CC1=C(C(=O)N2CCOCC2)CC(CC(=O)NCCN2CCOCC2)C(=O)N1CCC1=CCCCC1 (centres undefined) | 3.72% (inactive) | – |

| SMILES | activity change, negative = inhibition | Potency |
| --- | --- | --- |
| CC1Cc2[nH][nH]c(=O)c2C(C2CC2)O1 (centres undefined) | 5.46% (inactive) | – |
| CCN(CC)CCN(C(=O)c1ccc2c(c1)CCCC2)c1nc2c(OC)cccc2s1 | – | 11.2 µM (active) |
| CCCNC(=O)c1cc(C2CCCCN2S(=O)(=O)c2ccc(C#N)cc2)on1 (centres undefined) | 10.6% (inactive) | – |
| CN1CCN(c2ccncc2S(=O)(=O)N2CCCC2)CC1 | 14% (inactive) | – |
| Cc1ccc(CN(CC(=O)NC2CCCCC2)C(=O)c2csnn2)cc1 | -22.4% (inactive) | – |
| COc1ccc(CCNC(=O)Nc2ccc3c(c2)c(=O)n(C)n3C)cc1OC | 8% (inactive) | – |
| O=S1(=O)CC(N2CCN(CCO)CC2)CN1C1CCCC1 (centres undefined) | 16.4% (inactive) | – |
| O=C(c1cc(C2CCCCN2S(=O)(=O)c2ccccc2)on1)N1CCOCC1 (centres undefined) | 24.4% (inactive) | – |
| CC1(C(=O)NS(=O)(=O)c2cccc(F)c2)CCN1C(=O)Cc1ccc(Cl)cc1Cl (centres undefined) | -4.91% (inactive) | – |
| O=C(NCC(O)c1nc2ccccc2[nH]1)c1ccc(Br)cc1 (centres undefined) | 16.8% (inactive) | – |
| CCOC(=O)C1CCCN(C(=O)c2cc(-c3cccs3)oc2C)CC1 (centres undefined) | -20.4% (inactive) | – |
| Fc1cccc(Cc2noc(CN3CCN(c4cnccn4)CC3)n2)c1 | -5.63% (inactive) | – |
| Cc1ccc(-n2ncc3c2CCCC3NC(=O)c2cnccn2)cc1C (centres undefined) | 8.53% (inactive) | – |
| Nc1ncnc2c1ncn2[C@@H]1O[C@H](C(=O)N2CCSC2)[C@@H](O)[C@H]1O | 0.629% (inactive) | – |
| O=C(Cc1ccc([N+](=O)[O-])cc1)NCCS(=O)(=O)N1CCN(c2ccccc2)CC1 | -2.98% (inactive) | – |
| Cc1cc(Cl)ccc1OCCCC(=O)NCc1ccncc1 | 8.81% (inactive) | – |
| CCN(CC)S(=O)(=O)c1ccc(N2CCCC2)c(NS(=O)(=O)c2cccs2)c1 | -8.52% (inactive) | – |
| CCc1cccc(C)c1NS(=O)(=O)c1cc(Br)cnc1N | – | 10 µM (active) |
| CCc1cc(C(=O)c2ccc(OC)cc2)c(NC(=O)CN2CCN(C)CC2)s1 | – | 4.47 µM (active) |
| C[C@H]1CN([C@@H](C)CO)C(=O)CCCn2nncc2CO[C@@H]1CN(C)Cc1ccc(Oc2ccccc2)cc1 | -3.26% (inactive) | – |
| O=C(c1ccco1)N1CCN(Cc2cccc(C(F)(F)F)c2)CC1 | -16.9% (inactive) | – |
| Clc1nc(NC2CCCC2)nc(N2CCOCC2)n1 | 30.6% (inactive) | – |
| Cc1ccccc1-c1ccc2c(c1)O[C@@H](CN(C)Cc1ccc(C(=O)O)cc1)[C@@H](C)CN([C@H](C)CO)S2(=O)=O | -5.91% (inactive) | – |
| O=C(Nc1ccccc1-c1nc2ccccc2[nH]c1=O)c1cccs1 | 42.6% (inactive) | – |
